From PubChem BioAssay AID1117319 (Southern Research Institute, 2015)
Several values for one entry are separate records, joined by “and”; a condition that tells them apart may be missing. Identical values can stand only once. The whole screen tested about 260,000 compounds, of which about 1,500 (0.58%) were called active. About 5% were inconclusive and are not listed.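 The calls were made as follows: active = inhibition above a set limit at one or more doses, reproduced on every date tested; inconclusive = results disagree between test dates, or hit never tested in dose response; inactive = the rest.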 These entries were drawn from the full list. Potency and affinity values are given separately.

Molecular target: Virion infectivity factor (Human immunodeficiency virus type 1 group M subtype B (isolate BH10)) + Virion infectivity factor (Human immunodeficiency virus type 1 group M subtype B (isolate BRU/LAI)) + Virion infectivity factor (Human immunodeficiency virus type 1 group M subtype B (isolate PCV12)) + Virion infectivity factor (Human immunodeficiency virus type 1 group M subtype B (isolate HXB2)) + DNA dC->dU-editing enzyme APOBEC-3G (Homo sapiens) (UniProt P69720+P69721+P69722+P69723+Q9HC16)
Assay: inhibitors of Vif binding to APOBEC3G peptide, primary screen, biochemical, TR-FRET, GST-Vif 1-94, biotin-A3G peptide, dose response retest (AID 1117319);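 also: Vif residues 1-94 fused to GST binding biotinylated APOBEC3G peptide 110-148; 0% = full assay without inhibitor and 100% = GST in place of GST-Vif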
Conditions: stronger effect = higher value

inhibition, inactive:
C=CCC[C@H](Cc1ccc(F)cc1)C(=O)OC[C@@H](C)NC(=O)[C@H](CC=C)CC(=O)N(CCO)Cc1ccccc1 0.83%
COc1ccc(OC)c(Nc2nc(C3CC3)nc3c2nnn3Cc2ccccc2)c1 -2.66%
COc1ccc(OC)c(-c2csc(NC(=O)c3ccc(OCC4CCCO4)cc3)n2)c1 (stereo not drawn) 6.81%
C=CCNC(=O)C1COc2ccccc2O1 (stereo not drawn) -12.5%
O=C(c1ccc(Br)cc1)N1CCCc2ccccc21 4.85%
O=C(c1ccccc1)N1CCCc2ccccc21 16.3%
O=C(c1ccc(=O)[nH]c1)N1CCCc2ccccc21 0.97%
O=C(NC(=S)N1CCCc2ccccc21)c1ccc(Br)cc1 -10.8%
O=C(c1coc(=O)c(Br)c1)N1CCOCC1 24.5%
O=C(NC(=S)N1CCCc2ccccc21)c1ccc(Cl)cc1 -35.9%
COc1ccccc1N1CCN(C(=O)c2coc(=O)c(Br)c2)CC1 27.6%
O=C(c1cccc(Br)c1)N1CCCc2ccccc21 4.68%
CSC1=C(C#N)C(c2sccc2C)CC(=O)N1 (stereo not drawn) -3.4%
C[C@@H]1CCC[C@H](C)N1Cc1nc(Cc2ccccc2Cl)no1 -1.65%
Oc1cccc(/C=N/n2c(C3CCCCC3)n[nH]c2=S)c1 2.47%
CC(=O)c1c(C)[nH]c(C(=O)CSc2ccc(F)cc2)c1C 29.5%
CCOC(=O)N1CCN(C(=O)C2CCCCC2)CC1 -1.05%
CCOc1ccsc1C(=O)OC 5.88%
CC1(C)CC(=O)C(C=NCCO)=C(O)C1 -1.68%
O=C(CNC(=O)c1ccc(Cl)cc1)OCN1C(=O)c2ccccc2C1=O -9.8%
CCC(C)(C)n1nnnc1C(c1ccc2ncccc2c1)N1CCN(c2nc3ccccc3s2)CC1 (stereo not drawn) -9.25% and 0.75%
CCC(C)(C)n1nnnc1C(c1ccc2ncccc2c1)N1CCCCCC1 (stereo not drawn) 2.63%
CCOC(=O)C(=O)NC(C)c1ccccc1 (stereo not drawn) 1.23%
N#CC(C#N)=C1C(=O)N(CCN2CCOCC2)c2ccccc21 19.1%
COc1cc(CNCCc2ccccc2)ccc1OCc1ccc(Cl)nc1 2.97%
COc1ccc(CCNCc2ccc(OCc3ccc(Cl)nc3)c(OC)c2)cc1OC 5.39%
CCOc1cccc2sc(N(CCCN(C)C)C(=O)c3ccc(S(=O)(=O)N4CCCCCC4)cc3)nc12 -5.19%
O=C(Nc1ccc(NS(=O)(=O)c2ccccc2)cc1)c1ccccc1Cl 9.4%
CCc1ccccc1NC(=O)Nc1ccc2c(c1)OCO2 -3.87%
Cn1cccc1C(=O)NC(=O)COC(=O)C12CC3CC(CC(O)(C3)C1)C2 9.63%
Cn1cccc1C(=O)NC(=O)COC(=O)CC12CC3CC(CC(C3)C1)C2 -0.55%
COc1ccc(Br)cc1/C=N/NC(=O)c1cccnc1 4.05%
CCC(C(=O)O)N1C(=O)/C(=C/C(C)=C/c2ccccc2)SC1=S (stereo not drawn) -2.68%
O=C(O)CCN1C(=O)/C(=C\c2ccc(-c3nc4ccccc4s3)o2)SC1=S 32.3%
O=C(O)C(Cc1ccccc1)N1C(=O)/C(=C/c2cccs2)SC1=S (stereo not drawn) 24.3%
O=C(O)C(Cc1ccccc1)N1C(=O)/C(=C/c2ccccc2)SC1=S (stereo not drawn) -5.34%
O=C(O)CCN1C(=O)/C(=C/c2ccc(-c3nc4ccccc4s3)o2)SC1=S 1.36%
O=C(O)CN1C(=O)/C(=C/C=C/c2ccccc2)SC1=S 5.16%
CCOc1cc(C2NC(=O)NC(C)=C2C(=O)OCc2ccccc2)ccc1O (stereo not drawn) 0.18%
CCOC(=O)N1CCN(Cc2nc3c(c(=O)[nH]c(=O)n3C)n2Cc2ccccc2C)CC1 23.6%
O=C(CNC(=O)c1ccccc1)Nc1ccsc1C(=O)O -11.3%
COc1ccc(Cc2noc(CN3CCNC(=O)CC3)n2)cc1OC 3.31%
O=c1c2nnn(Cc3ccccc3)c2ncn1C/C=C/c1ccccc1 -0.52%
CC(=O)c1ccc2c3c(ccc([N+](=O)[O-])c13)CC2 -4.85%
Nc1ccc2c3c(ccc([N+](=O)[O-])c13)CC2 -1.18%
Cc1nnc(SCCn2c(N3CCCCC3)nc3c2c(=O)[nH]c(=O)n3C)s1 0.62%
CCOc1ccccc1CNC(=O)Cn1c(=O)oc2ccccc21 72.4%
COc1ccccc1CNC(=O)CCn1c(=O)oc2ccccc21 0.68%
O=C(Nc1ccccc1N1CCOCC1)c1ccc2c(c1)OCCO2 -3.74%
CC(OC(=O)/C=C/c1ccc2ccccc2n1)C(=O)N(C)c1ccccc1 (stereo not drawn) 1.44%
Cc1ccc(Cn2nnnc2CN2CCC(O)(c3ccccc3F)CC2)cc1 20%
CCCCCCCCS(=O)CCC(=O)O (stereo not drawn) 11.3%
CCCCCCCCCCCCC(=O)CCCCC(=O)O -6.1%
O=C1CC(N2CCN(c3ccc(C(=O)c4ccc(F)cc4)cc3)CC2)C(=O)N1 (stereo not drawn) 28.2%
Cc1ccc(C)n1-c1ccsc1C(=O)CC#N 22.9%
CC(C)(C)NC(=O)c1sccc1C(=O)O 9.39%
O=C(CNC(=O)c1cccc(Cl)c1)NCCCSc1ccccc1 -1.26%
Nc1nc(N)c2cc(Sc3ccc(Cl)cc3)ccc2n1 -22.4%
Cc1cc(-c2ccco2)n(CC(=O)O)n1 5.45%
Cc1cc(-c2ccccc2)n(-c2ccccc2)n1 3.24%
COc1ccc(NC(=S)NCCc2ccccc2)c(OC)c1 18.1%
COc1ccc(NC(=S)NCCc2c[nH]c3ccccc23)c(OC)c1 20.9%
COc1cc(OC)cc(C(=O)N2CCCC(c3nc(-c4ccc(C)o4)no3)C2)c1 (stereo not drawn) 32.4%
